# Measured values reported in PubChem BioAssay (NCATS).
# Records with an inconclusive call do not appear. A call without a number means that no potency is given here. Unmarked numbers belong to inactive results. Active and inactive are the calls of the source. Unless noted, calls come from the whole dose curve.
# Assays:
# [1] = Primary qHTS for inhibitors of SARS-S pseudo-typed particle cell entry (AID 1479145); note: nearly all actives have a fitted effect of over 45% in size; note: potency is the fitted concentration of half-maximal effect; for activity change, negative = inhibition: series mostly up to about 57 µM
# [2] = Primary qHTS for Huh7 cytotoxicity: counterscreen for inhibitors of MERS-S pseudotyped particle cell entry (AID 1479147)
# [3] = Primary qHTS for inhibitors of MERS-S pseudo-typed particle cell entry (AID 1479149); note: nearly all actives have a fitted effect of over 60% in size; for activity change, negative = inhibition: series mostly up to about 57 µM
# [4] = Primary qHTS for Vero E6 cytotoxicity: counterscreen for inhibitors of SARS-S pseudo-typed particle cell entry (AID 1479150)
# [5] = molecular target: Protein phosphatase 1D (Homo sapiens) (UniProt O15297); assay: RapidFire Mass Spectrometry qHTS Assay for Modulators of WT P53-Induced Phosphatase 1 (WIP1) (AID 1347424; active = well fitted curve in the direction sought with a large enough effect; an effect the other way counts as inactive or inconclusive;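 note: amount of dephosphorylated VEPPL-S-QETFS peptide product formed by WIP1; series mostly up to about 63 µM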)
# Procedure, shortened: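 10 nM WIP1 preincubated with compounds 1 hr at room temperature in pH 7.5 Tris buffer with 30 mM MgCl2, 1 mM TCEP; 2 uM VEPPL-pS-QETFS phosphopeptide for 5 min, formic acid quench; dephosphorylated product quantified by RapidFire MS against labelled standard.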
# [6] = molecular target: Protein phosphatase 1D (Homo sapiens) (UniProt O15297); assay: Rhodamine-PBP qHTS Assay for Modulators of WT P53-Induced Phosphatase 1 (WIP1) (AID 1347425; active = well fitted curve in the direction sought with a large enough effect; an effect the other way counts as inactive or inconclusive)
# Procedure, shortened: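 5 nM WIP1 + 10 uM Rh-PBP, 50 mM Tris pH 7.5, 30 mM MgCl2, 1 mM TCEP, 0.1 mM EGTA, BSA; cpds pinned, 1 hr RT; + 10 uM phosphopeptide; fluorescence 1-min reads x 11 min; delta = f1 - f0.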
# [7] = qHTS to identify inhibitors of the type 1 interferon - major histocompatibility complex class I in skeletal muscle: primary screen against the NCATS Mechanism Interrogation Plate v5.0 (MIPE) Libary (AID 1347411; active = well fitted curve in the direction sought with a large enough effect; an effect the other way counts as inactive or inconclusive; note: nearly all actives have a fitted effect of over 65% in size)
# Procedure, shortened: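 Immortalized human myoblasts (C25cl48) with HiBit knocked into endogenous HLA-B*08:01 were stimulated with 4 ng/ml IFN-beta and given compounds in 11-point 1:3 titration from 46 uM. After 24 h at 37 C, lytic HiBiT luminescence was read.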
# [8] = Primary qHTS for inhibitors of La Crosse Virus (LACV) - induced cell death in SH-SY5Y cells (AID 1508616; active = well fitted curve in the direction sought with a large enough effect; an effect the other way counts as inactive or inconclusive;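 note: top concentration of the series differs between compounds; higher means more rescue of cells from virus-induced death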)
# Procedure, shortened: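 SH-SY5Y cells (6000/well) plated 24 h, then given compounds by pin transfer and LACV at 0.01 MOI for 6 days at 37C. Viability measured by ATPLite luminescence, normalized to infected DMSO and uninfected DMSO.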
# [9] = qHTS to identify inhibitors of the type 1 interferon - major histocompatibility complex class I in skeletal muscle: primary screen against the NCATS Pharmaceutical Collection (AID 1347407; active = well fitted curve in the direction sought with a large enough effect; an effect the other way counts as inactive or inconclusive;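 note: luminescence of HiBiT knocked into endogenous HLA-B as interferon-induced MHC class I level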)
# Procedure, shortened: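 Luminescence from HiBiT-tagged endogenous HLA-B*08:01 served as the read-out of IFN-beta-induced MHC class I in CRISPR-engineered C25cl48 myoblasts. Cells received 4 ng/ml IFN-beta plus compound (high final 46 uM, […]) for 24 h.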
# Protein phosphatase 1D (Homo sapiens), sequence (O15297 whole entry, looked up): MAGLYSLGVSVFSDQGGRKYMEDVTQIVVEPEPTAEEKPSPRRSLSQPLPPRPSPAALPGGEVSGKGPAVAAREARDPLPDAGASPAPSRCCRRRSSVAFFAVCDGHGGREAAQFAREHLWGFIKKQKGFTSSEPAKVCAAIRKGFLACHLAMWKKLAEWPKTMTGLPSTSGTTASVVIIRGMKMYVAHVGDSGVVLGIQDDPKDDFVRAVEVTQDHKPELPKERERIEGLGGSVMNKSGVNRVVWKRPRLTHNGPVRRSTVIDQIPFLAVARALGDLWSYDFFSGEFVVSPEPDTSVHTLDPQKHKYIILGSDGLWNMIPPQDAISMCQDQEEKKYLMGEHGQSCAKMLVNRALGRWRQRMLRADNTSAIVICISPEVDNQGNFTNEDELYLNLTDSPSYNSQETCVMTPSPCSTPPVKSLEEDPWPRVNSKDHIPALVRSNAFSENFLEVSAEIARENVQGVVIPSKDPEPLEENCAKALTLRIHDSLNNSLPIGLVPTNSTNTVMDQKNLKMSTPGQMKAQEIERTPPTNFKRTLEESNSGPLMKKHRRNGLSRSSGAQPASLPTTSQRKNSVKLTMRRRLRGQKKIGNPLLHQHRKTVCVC
smiles,measurement,setting,value
CCCC(=O)O[C@]1(C(=O)CO)CC[C@H]2[C@@H]3CCC4=CC(=O)CC[C@]4(C)[C@H]3[C@@H](O)C[C@@]21C,Potency,[1],inactive
same,Potency,[2],inactive
same,Potency,[3],inactive
same,Potency,[4],inactive
COc1nccnc1NS(=O)(=O)c1ccc(N)cc1,Potency,[1],inactive
same,Potency,[2],inactive
same,Potency,[3],inactive
same,Potency,[4],inactive
CC[C@@]1(O)C(=O)OCc2c1cc1n(c2=O)Cc2c-1nc1ccccc1c2/C=N/OC(C)(C)C,Potency,[1],inactive
same,Potency,[2],inactive
same,Potency,[3],inactive
COC(=O)C(c1ccccc1)C1CCCCN1 (configuration not stated),Potency,[1],inactive
same,Potency,[2],inactive
same,Potency,[3],inactive
same,Potency,[4],inactive
COc1cccc2c1C(=O)c1c(O)c3c(c(O)c1C2=O)C[C@@](O)(C(=O)CO)C[C@@H]3O[C@H]1C[C@H](N)[C@@H](O)[C@H](C)O1,Potency,[1],10 µM (active)
CC(=O)[C@@]1(O)CC[C@H]2[C@@H]3C[C@H](C)C4=CC(=O)C=C[C@]4(C)[C@@]3(F)[C@@H](O)C[C@@]21C,Potency,[1],inactive
same,Potency,[2],inactive
same,Potency,[3],inactive
same,Potency,[4],inactive
Cc1c(I)c(=O)n(-c2ccccc2)n1C,Potency,[1],inactive
same,Potency,[2],inactive
same,Potency,[3],inactive
same,Potency,[4],inactive
CN1CC[C@]23c4c5ccc(O)c4O[C@H]2[C@@H](O)C=C[C@H]3[C@H]1C5,Potency,[5],inactive
same,outcome,[6],inactive
O=C1O[C@H](CO)[C@@H](O)[C@H](O)[C@H]1O,Potency,[1],inactive
same,Potency,[2],inactive
same,Potency,[3],inactive
same,Potency,[4],inactive
C[C@]12CC[C@@H]3c4ccc(OC(=O)N(CCCl)CCCl)cc4CC[C@H]3[C@@H]1CC[C@@H]2OP(=O)(O)O,Potency,[7],inactive
same,Potency,[2],inactive
same,Potency,[3],inactive
same,Potency,[4],inactive
Cc1cnc(NC(=O)C2=C(O)c3ccccc3S(=O)(=O)N2C)s1,Potency,[1],inactive
same,Potency,[2],inactive
same,Potency,[3],inactive
COP(=S)(OC)Oc1cc(Cl)c(Cl)cc1Cl,Potency,[5],inactive
same,outcome,[6],inactive
same,Potency,[1],inactive
same,Potency,[2],inactive
same,Potency,[3],inactive
same,Potency,[4],inactive
same,outcome,[8],inactive
O=C(O)CNC(=O)c1ccccc1,Potency,[1],inactive
same,Potency,[2],inactive
same,Potency,[3],inactive
same,Potency,[4],inactive
NC(=O)c1cc[n+](CC2=C(C(=O)[O-])N3C(=O)[C@@H](NC(=O)Cc4cccs4)[C@H]3SC2)cc1,Potency,[1],inactive
same,Potency,[2],inactive
same,Potency,[3],inactive
same,Potency,[4],inactive
CCOC(=O)O[C@]1(C(=O)OCCl)CC[C@H]2[C@@H]3CCC4=CC(=O)C=C[C@]4(C)[C@H]3[C@@H](O)C[C@@]21C,Potency,[1],inactive
same,Potency,[2],inactive
same,Potency,[3],inactive
same,Potency,[4],inactive
C[C@]12CC[C@H]3[C@@H](CCC4=CC(=O)CC[C@@H]43)[C@@H]1CC[C@@H]2OC(=O)CCc1ccco1,Potency,[5],inactive
same,Potency,[1],inactive
same,Potency,[2],inactive
same,Potency,[3],inactive
same,Potency,[4],inactive
same,outcome,[8],inactive
CC(C)Cc1ccc(C(C)C(=O)O)cc1 (configuration not stated),Potency,[1],inactive
same,Potency,[2],inactive
same,Potency,[3],inactive
same,Potency,[4],inactive
CN(C)CCc1c[nH]c2cccc(OP(=O)(O)O)c12,Potency,[9],inactive
same,outcome,[8],inactive
CO/N=C(\C(=O)N[C@@H]1C(=O)N2C(C(=O)O)=C(C[N+]3(C)CCCC3)CS[C@H]12)c1csc(N)n1,Potency,[1],inactive
same,Potency,[2],inactive
same,Potency,[3],inactive
same,Potency,[4],inactive
S=P(N1CC1)(N1CC1)N1CC1,outcome,[1],inactive [at 0.573 µM]
same,"activity change, negative = cytotoxicity",[2],-8.32% [at 0.573 µM]
same,"activity change, negative = inhibition",[3],3.72% [at 0.573 µM]
same,"activity change, negative = cytotoxicity",[4],-9.38% [at 0.573 µM]
CS(=O)(=O)c1ccc([C@@H](O)[C@@H](CO)NC(=O)C(Cl)Cl)cc1,Potency,[1],inactive
same,Potency,[2],inactive
same,Potency,[3],inactive
same,Potency,[4],inactive
COCCCN1CCC(NC(=O)c2cc(Cl)c(N)c3c2OCC3)CC1,Potency,[1],inactive
same,Potency,[2],inactive
same,Potency,[3],inactive
same,Potency,[4],inactive
Cc1c(C(C)C)c(=O)n(-c2ccccc2)n1C,Potency,[1],inactive
same,Potency,[2],inactive
same,Potency,[3],inactive
same,Potency,[4],inactive
C[C@@H](N)[C@@H](O)c1ccccc1,Potency,[5],inactive
same,outcome,[6],inactive
same,Potency,[1],inactive
same,Potency,[2],inactive
same,Potency,[3],inactive
same,Potency,[4],inactive
same,outcome,[8],inactive
Cc1cc2cc3c(C)cc(=O)oc3c(C)c2o1,Potency,[1],inactive
same,Potency,[2],inactive
same,Potency,[3],inactive
same,Potency,[4],inactive
CO[C@@]1(NC(=O)CSCC#N)C(=O)N2C(C(=O)O)=C(CSc3nnnn3C)CS[C@@H]21,Potency,[1],inactive
same,Potency,[2],inactive
same,Potency,[3],inactive
same,Potency,[4],inactive
CC(C)=CCC/C(C)=C/CC/C(C)=C/CCC(=O)OC/C=C(\C)CCC=C(C)C,Potency,[1],inactive
same,Potency,[2],inactive
same,Potency,[3],inactive
O=C1c2c(O)cccc2Cc2cccc(O)c21,Potency,[1],inactive
same,Potency,[2],inactive
same,Potency,[3],inactive
same,Potency,[4],inactive
CC(C)(C)c1ccc(O)cc1,outcome,[6],inactive
same,Potency,[1],inactive
same,Potency,[3],inactive
same,outcome,[8],inactive
Cc1nnc(NS(=O)(=O)c2ccc(N)cc2)s1,Potency,[1],inactive
same,Potency,[2],inactive
same,Potency,[3],inactive
same,Potency,[4],inactive
CC(C)(C)NCC(O)COc1ccccc1OCC1CCCO1 (configuration not stated),Potency,[1],inactive
same,Potency,[2],inactive
same,Potency,[3],inactive
same,Potency,[4],inactive
CC(C)=CCC/C(C)=C/CO,Potency,[1],inactive
same,Potency,[2],inactive
same,Potency,[3],inactive
same,Potency,[4],inactive
Cc1ccc(C(=O)C(=O)O)cc1C,Potency,[1],inactive
same,Potency,[2],inactive
same,Potency,[3],inactive
same,Potency,[4],inactive
CCOC(=O)c1ccc(N)cc1,Potency,[1],inactive
same,Potency,[2],inactive
same,Potency,[3],inactive
same,Potency,[4],inactive
CC1(C)O[C@@H]2C[C@H]3[C@@H]4CCC5=CC(=O)C=C[C@]5(C)[C@@H]4[C@@H](O)C[C@]3(C)[C@]2(C(=O)CO)O1,Potency,[1],inactive
same,Potency,[2],inactive
same,Potency,[3],inactive
same,Potency,[4],inactive
O=C(CO)[C@@H](O)[C@H](O)[C@@H](O)CO,Potency,[1],inactive
same,Potency,[2],inactive
same,Potency,[3],inactive
same,Potency,[4],inactive
